# The panel holds about 79,000 compounds, 15% with a hit somewhere; the sample as a whole holds those more often. Values without a mark were called inactive. Active and inactive are the calls of the source. Cut-off read from the data, not from the text of the source: active = growth inhibition above about 70%; inactive = the rest.
# Key:
# [1] = NCI Yeast Anticancer Drug Screen. Data for the rad50 strain (AID 155);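 note: 0% = growth of vehicle-only cultures of the same strain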; conditions: S. cerevisiae rad50 strain growth inhibition; at 50.0 µM; active compounds read high
# Summary of the method: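 Growth of the mutant yeast was measured after compound exposure and referenced to vehicle-treated cultures.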
# [2] = NCI Yeast Anticancer Drug Screen. Data for the mec2-1 strain (AID 157); conditions: S. cerevisiae mec2-1 strain, at 50.0 µM, active compounds read high
# Summary of the method: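 Mutant yeast (mec2-1) grown with compound; growth inhibition relative to vehicle control reported.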
# [3] = NCI Yeast Anticancer Drug Screen. Data for the sgs1 mgt1 strain (AID 161);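 note: 0% = growth of cultures given vehicle only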; conditions: S. cerevisiae sgs1 mgt1 strain, at 50.0 µM, active compounds read high
# Summary of the method: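 Yeast cells carrying a defined DNA-repair defect were exposed to test compounds. Growth inhibition was measured relative to vehicle-treated controls.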
# [4] = NCI Yeast Anticancer Drug Screen. Data for the cln2 rad14 strain (AID 165);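 note: 0% = growth equal to vehicle treated cultures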; conditions: S. cerevisiae cln2 rad14 strain, at 50.0 µM, active compounds read high
# Summary of the method: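 Readout is yeast growth inhibition versus vehicle-treated controls, using a strain with cln2 and rad14 alterations exposed to compound.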
# [5] = NCI Yeast Anticancer Drug Screen. Data for the bub3 strain (AID 167); conditions: S. cerevisiae bub3 mutant strain, at 50.0 µM, active compounds read high
# Summary of the method: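 Whole-cell yeast assay. The mutant strain was incubated with compounds, and growth inhibition was determined by comparison with vehicle-treated cells.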
# [6] = NCI Yeast Anticancer Drug Screen. Data for the mlh1 rad18 strain (AID 175); conditions: S. cerevisiae mlh1 rad18 strain growth inhibition; at 50.0 µM; active compounds read high
# Summary of the method: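 Genetically defined yeast (DNA repair-deficient) exposed to compounds; growth inhibition determined relative to vehicle.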
SMILES,growth inhibition [1],growth inhibition [2],growth inhibition [3],growth inhibition [4],growth inhibition [5],growth inhibition [6]
O=C(Nc1ccccc1)C(=O)Nc1ccccc1,5.4%,-18.1%,-8.05%,-12.7%,-10.9%,-4.25%
C=C1[C@H](OCC(C)C)[C@@H](OCC(C)C)[C@@H](O)C(C)(C)/C=C/[C@H](C)C(=O)[C@@]2(O)C[C@H](C)[C@H](O)[C@@H]2[C@H]1OCC(C)C,-37.9%,-45%,-9.85%,-36.3%,-12.8%,-68.8%
CCc1n[nH]c(=O)n1/N=C/c1ccccc1O,-9.2%,3.8%,-5.75%,3.4%,-0.35%,24.6%
O=C(c1ccccc1)c1cc(Cl)ccc1NCn1nnc2ccccc21,-47.9%,-22.1%,-40.8%,-21.8%,-49.5%,-30.1%
C/C(CC(=O)Nc1cc(C)ccc1C)=N/N=C(N)N,-24.6%,-28.3%,-11.5%,17.8%,-22.9%,-8.55%
COc1cccc(C(=O)C(CCC#N)c2ccccc2)c1 (stereo unspecified),24.8%,18.5%,31.4%,20.9%,42.8%,9.75%
CC(=O)Nc1cccc2[nH]c(=O)c3ccccc3c12,3.4%,-6.4%,-5.8%,-19.3%,-16.9%,4.55%
O=C(N/N=C1\C(=O)N(c2nccs2)C(=O)C(=O)C1c1nc2ccccc2s1)c1ccccc1O (stereo unspecified),23.1%,16.9%,20.4%,30.1%,4.5%,34.1%
Nc1nc(C2CCCCC2)cs1,54.2%,29.8%,31.1%,16.1%,14.9%,20.4%
CCOC(=O)C1C(NNC(N)=O)CN(C(=O)OCC)C1C(=O)OCC (stereo unspecified),-9.2%,-5.8%,-15.9%,0.4%,8.45%,10.4%
CCc1c(Cc2[nH]c(Cc3[nH]c(C=O)c(C)c3CC)c(CC)c2CC)[nH]c(C=O)c1C,5.25%,-7.5%,-5.85%,-45.9%,-0.75%,-8.75%
c1ccc(CN2CCCNCC2)cc1,9.55%,-1.4%,-0.25%,-11.8%,4.7%,-0.05%
NCCCC(=O)NCCCC(=O)O,19.9%,-5.75%,-2.25%,-15.9%,-6.75%,2%
CN1C/C(=C\c2ccc(N(C)C)cc2)C(=O)/C(=C/c2ccc(N(C)C)cc2)C1,-17.6%,-8.05%,-2.2%,-1.35%,4.05%,-9.85%
CCC(C)(C)N,0.3%,2.7%,4.25%,-73.2%,9.15%,-20.2%
Cc1cc2c(c(S(=O)(=O)c3ccccc3[N+](=O)[O-])c1)NCCC2,2.95%,-36%,3.3%,-23.4%,14.8%,-15.8%
N#CCc1cn(-c2ccccc2)nn1,-7.85%,8.3%,-9.5%,5.45%,0.45%,-25.2%
COc1ccc(NC(=O)COc2cc(Cl)c(Cl)cc2Cl)cc1,-3.7%,6.8%,2.05%,11.9%,3.9%,-17.9%
CC1C[C@]2(C)C(=O)N(c3ccccc3)C(=N)[C@@H]2N(C)c2ccccc21 (stereo partly specified),-14.2%,6.7%,-3.55%,-4.15%,25.9%,-15.8%
CC(=O)OC1CCC2(C)C3C/C(=N\O)C4(C)C(C(C)OC(C)=O)CCC4C3CCC2(C)C1 (stereo unspecified),95.3% (active),96.7% (active),96% (active),91.8% (active),93.2% (active),95.9% (active)
FC(F)(c1nn[nH]n1)C(F)(F)C(F)(F)c1nn[nH]n1,-6.8%,-2.6%,-10.8%,-36.2%,-1.05%,-2.95%

SMILES,growth inhibition [1],growth inhibition [2],growth inhibition [3],growth inhibition [4],growth inhibition [5],growth inhibition [6]
CC(=O)NC(CCC(=O)C=[N+]=N)C(=O)O (stereo unspecified),18.4%,-14.7%,33.5%,14.1%,23.8%,12.6%
COc1ccc(C2S/C(=C\c3cccc(O)c3)C(=O)N2NC(=O)Cc2ccccc2)cc1 (stereo unspecified),-15.3%,-34.5%,-6.2%,-46.5%,-1.2%,10.9%
CCCCCCCCC1=C(CCCCCCC(=O)OC)[14CH2]1,0.25%,16.6%,-11.2%,43.4%,3%,24.5%
COc1ccc(NC(=O)C(=O)C2CNC(=O)NC2=O)c(OC)c1 (stereo unspecified),-9.2%,-5.8%,-17.6%,-6.65%,-13.1%,-17.3%
O=S(=O)(O)c1cc2c3ccccc3ccc2c2ccccc12,1.75%,-5.35%,13.8%,-15.5%,-1.35%,21.8%
CC1CCC(C(C)C)C(OC(=O)c2ccccc2O)C1 (stereo unspecified),16.1%,6.9%,-11.3%,33.5%,12%,35.5%
CCC(N)CS(=O)(=O)O (stereo unspecified),-33.7%,-19.6%,-9.9%,-61%,-26.8%,-45.1%
CC(c1ccccc1)n1cnc2c(N(CCO)CCO)ncnc21 (stereo unspecified),2.5%,-1.6%,9.45%,-4.05%,9.85%,11.7%
CCCCCCCCCCCCCCCCCC(=O)NCC[N+](C)(C)C,99% (active),99.5% (active),99.4% (active),98.8% (active),98.8% (active),99.2% (active)
S=C(Nc1ccccc1)Nc1ccc(NC(=S)Nc2ccccc2)cc1,8.25%,-0.25%,-3.6%,-4.95%,-8.45%,-52.2%
C(=C1c2c(ccc3ccccc23)Oc2ccc3ccccc3c21)c1ccccc1,14.3%,10.6%,12.3%,-30.1%,1.65%,14.3%
Cc1cc(Br)c(NC(=S)SCc2ccc(Cl)cc2)cc1C,88.2% (active),80% (active),82.6% (active),63.5%,80% (active),95.8% (active)
CC(=O)OCC(C)Cc1ccc(C(C)(C)C)cc1 (stereo unspecified),3%,0.3%,0.7%,-4%,9.6%,-2.4%
O=[N+]([O-])c1cc(Br)c2ccccc2c1,6.7%,4.9%,6.45%,2%,18.2%,15.1%
CC1=Nc2ccccc2NC(C)(C)C1,30.1%,23.4%,29.5%,13.9%,15.2%,20.4%
O=C(COc1ccc2c(=O)cc(-c3ccc(Cl)cc3)oc2c1)N1CCN(c2ccccc2)CC1,9.15%,7.05%,-8.8%,29.1%,3.95%,10.9%
COc1cccc(C2c3cc4c(cc3OC(N3CCOCC3)C2C)OCO4)c1OC (stereo unspecified),-25.4%,-10.1%,-7.85%,2.55%,-2.05%,-6.1%
Cc1ccc(OC(=O)Nc2ccc(C(=O)O)c(O)c2)cc1,-10.9%,8.3%,9.2%,-6.75%,-4.7%,-5.2%
C[N+](C)(C)/C=C/c1ccccc1,30.8%,-8.2%,21%,-11.3%,0.2%,38.9%
CCC(=O)Oc1cccc2ccccc12,-14.4%,-26.9%,-14.8%,-14.3%,-24.9%,-8.05%
